PubChem BioAssay AID720518 (National Center for Advancing Translational Sciences (NCATS), 2013)
Results filed as inconclusive are left out. A call without a number means that no potency is given here. The source made the active and inactive calls. Calls come from the whole dose curve.

Assay: qHTS for Inhibitors of Cell Surface uPA Generation: Wild-type Protective Antigen (WT-PrAg) Counterscreen for Cherry-picked Compounds
Conditions: cells, WT protective antigen toxicity counterscreen; series mostly up to 115 µM

SMILES | Potency
CCn1c(CNc2ccc(F)cc2)nnc1SCC(=O)Nc1ccccc1OC | inactive
CCCN1CCN(CC(=O)Nc2nncs2)CC1 | inactive
CCC1(CC)NC(=O)N(CC(=O)OCC(=O)c2cc(C)c(C)cc2C)C1=O | inactive
CCC(COC)NC(=O)CCc1nnc(Cc2c[nH]c3ccccc23)o1 (stereo not given) | inactive
CCOC(=O)c1c(C)oc2ccc(OC(=O)COc3c(F)c(F)c(F)c(F)c3F)cc12 | inactive
COc1cc(CCC(=O)OCC(=O)Nc2ccc(C)cc2Br)cc(OC)c1OC | inactive
CC1CCCN(C(=O)c2ccc(-c3ccccc3Cl)o2)C1 (stereo not given) | inactive
O=C(COc1cc2oc(=O)cc(-c3ccccc3)c2cc1Cl)NC(Cc1c[nH]c2ccc(O)cc12)C(=O)O (stereo not given) | inactive
COc1cc(NC(=O)CSc2nnc3ccc(-c4ccncc4)nn23)cc(OC)c1 | inactive
O=C(C1CCN(c2nnc(N3CCCC3=O)s2)CC1)N1CCN(c2cccc(C(F)(F)F)c2)CC1 | inactive
CN(CCO)c1ccc(C(C(=O)c2ccccc2)c2ccc(N(C)CCO)cc2)cc1 | inactive
Cc1ccc(-n2cccc2C(=O)NS(=O)(=O)c2ccc(C)cc2)cc1 | inactive
COc1cc(C2NC(=O)NC(C)=C2C(=O)OCC2CCCCC2)ccc1O (stereo not given) | inactive
O=C(CN1CCOC1=O)N1CCCC(Nc2ccc(F)c(F)c2)C1 (stereo not given) | inactive
COc1ccc(CC(=O)Nc2nc(C)cs2)cc1OC | inactive
Cc1cc(C)n(C(=O)c2cccc([N+](=O)[O-])c2)n1 | inactive
Cc1ccccc1OCCC(=O)NNC(=O)c1ccccc1F | inactive
Cc1cccc(NC(=O)C2CCCN(S(=O)(=O)c3cccc4cccnc34)C2)c1 (stereo not given) | inactive
Cc1ccccc1NC(=O)N1CCN(c2ncccn2)CC1 | inactive
CCOCCOc1cc(NCc2ccccc2)c2ncn(C(C)C)c2c1 | inactive

SMILES | Potency
CC(=O)Nc1sc(C)c(C)c1C(=O)OCC(=O)NC(C)c1ccccc1 (stereo not given) | inactive
COc1ccc(-n2ncc3c(=O)n(CC(=O)NC(C)C)cnc32)cc1 | inactive
CCCCCOC(=O)Nc1nnc(CCCCC)s1 | inactive
Oc1ccc(/C=N/Nc2cccc(Cl)n2)c(O)c1 | inactive
COC(=O)c1ccc(N2CCN(c3ccccc3)CC2)c(NC(=O)C2CC2)c1 | inactive
COc1ccccc1CNC(=O)CCCn1nc(C)c2c(C)n(-c3ccccc3)nc2c1=O | inactive
Cc1cc(/C=N/NC(=O)c2ccccc2F)c(C)n1-c1ccccc1 | inactive
COc1cc(/C=N/NC(=O)c2ccncc2)ccc1O | inactive
CC(C)(O)C#Cc1ccc(C(=O)N2CCCC(CCC(=O)NCc3ccccc3F)C2)cc1 (stereo not given) | inactive
CN(CCCNC(=O)Cn1cccc1C(=O)c1ccccc1)C1CCCCC1 | inactive
O=[N+]([O-])c1ccc(C[n+]2cccc(O)c2)cc1 | inactive
COc1ccc(-c2csc(NC(C)c3nc4cc(C(=O)NCCCO)ccc4n3Cc3ccc(C)cc3)n2)cc1 (stereo not given) | inactive
COc1ccc(CNC(=O)C2(CC3CC(c4ccccc4)=NO3)CCNCC2)cc1 (stereo not given) | inactive
c1csc(CN2CCOCC2)c1 | inactive
O=C(COC(=O)/C=C/c1cccc(F)c1)Nc1ccccc1 | inactive
CCCCNC(=O)C1CCN(S(=O)(=O)c2c(C)noc2/C=C\c2ccc(OC)cc2)CC1 | inactive
COC(=O)[C@H](CC(C)C)N(Cc1ccccc1)S(=O)(=O)N(Cc1ccc(OC)cc1)[C@@H](CC(C)C)C(=O)OC | inactive
CC[C@]1(C(=O)OC)[C@H]2C(=O)N(C)C(=O)[C@H]2[C@H]2CN(C)C(=NC3CCCCC3)N21 | inactive
COC(=O)c1ccc(CN2CCCC(CNC(=O)Cc3ccc(OC)cc3)C2)cc1 (stereo not given) | inactive
CC(C)NC(=O)CN1CCC(c2nc3ccccc3[nH]2)CC1 | inactive
